# Experiment: caspase-8 TRAIL sensitization, hit retest, confirmation, cell-based, NB7+caspase-8, with/without TRAIL, luminescence panel (AID 651596)
# Conditions: NB7 neuroblastoma + caspase-8, without TRAIL, luminescence viability, without TRAIL, mean of runs, at 10 µM
row,Compound,activity [%]
1,Cc1ccc(C(=O)NCCc2cccs2)cc1,75.8
2,Cc1cc(C)c2sc(N(CCCN(C)C)C(=O)c3ccc(S(=O)(=O)N(C)C4CCCCC4)cc3)nc2c1,4.92
3,N/C(=N\OC(=O)c1ccccc1)C(C(=O)NOC(=O)c1ccccc1)C1CCCCC1 (stereo unspecified),94.9
4,Cc1ccc(N(Cc2cc(=O)[nH]c3ccccc23)C(=O)CCl)c(C)c1,96.5
5,CCN1CCN(c2ccc(S(=O)(=O)N3CCOCC3)cc2NC(=O)/C=C/c2ccc([N+](=O)[O-])cc2)CC1,62.1
6,CC1CCCCN1S(=O)(=O)c1ccc(C(=O)N(CCCN(C)C)c2nc3ccc(Br)cc3s2)cc1 (stereo unspecified),17.7
7,COc1ccccc1N(C(=O)CCl)c1cn(C(C)=O)c2ccccc12,98.3
8,CC(C)(C)C(=O)Nc1cc2nn(-c3ccccc3)nc2cc1Cl,97.7
9,O=C(NC1CCCCC1)C(c1cccnc1)N(C(=O)CCl)c1cccc(Cl)c1 (stereo unspecified),99.5
10,CCOc1cccc2sc(N(CCCN(C)C)C(=O)c3ccc(S(=O)(=O)N(C)Cc4ccccc4)cc3)nc12,-0.65
11,Cc1cc(C(=O)COC(=O)c2ccccc2Br)c(C)n1CC1CCCO1 (stereo unspecified),74.3
12,Cc1cccc(-n2ncc3c(N(C)C4CCCCC4)ncnc32)c1,88
13,O=C(CCl)N1N=C(c2ccco2)CC1c1cccs1 (stereo unspecified),97.8
14,O=C(Nc1ccccc1)NN(C(=O)CCl)c1ccccc1,98.3
15,COc1cc(NC(=O)c2c(F)c(F)c(F)c(F)c2F)c(OC)cc1Cl,64.5
16,Cc1ccc2sc(N(CCCN(C)C)C(=O)c3ccc(S(=O)(=O)N4CCc5ccccc5C4)cc3)nc2c1C,87

# — PubChem BioAssay
